A selection: hits, their analogues and other compounds. The true share with any hit is near 4.5%.
HDAC3 inh: HDAC3 deacetylase inhibitors, primary screen, biochemical, fluorescence, cell-free homogeneous; Histone deacetylase 3 (Homo sapiens), O15379; recombinant HDAC3, fluorogenic peptide/trypsin coupled; inhibition, % at 8.3 µM; hit rate 0.15% among 320,000; AID 2718, 2010; in the data active means inhibition above about 26%, passing the limit was not always enough
Efflux pump mplx: inhibitors of Candida efflux pumps in yeast, primary screen, S. cerevisiae, Nile Red, multiplex; S. cerevisiae Candida pump triplex; inhibition, % at 10 µM; AID 485275, 2010; hit rate 0.44% among 330,000;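 active means plate passing quality check with inhibition over a set limit, or well fluorescence over plate mean plus 4 SD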;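 further: Nile Red retained in pooled yeast measured as flow cytometry median fluorescence; 0% = buffer negative control and 100% = Enniatin B positive control; higher means more Nile Red kept so more efflux inhibition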
GRK2 aptamer HTS: compounds blocking aptamer binding on GRK2 – biochemical, human GRK2, bead flow cytometry, HTS, primary screen; hit rate 0.59% among 330,000; FAM-aptamer displacement from GRK2; AID 488847, 2010; inhibition of aptamer binding, % at 10 µM; Beta-adrenergic receptor kinase 1 (Homo sapiens), P25098;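 active means inhibition of aptamer binding above 40%, roughly 3 SD of noise, on plates passing a quality check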;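 further: median bead fluorescence of bound FAM aptamer so fluorescent compounds give negative values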
Target sequence (P25098 whole entry, looked up): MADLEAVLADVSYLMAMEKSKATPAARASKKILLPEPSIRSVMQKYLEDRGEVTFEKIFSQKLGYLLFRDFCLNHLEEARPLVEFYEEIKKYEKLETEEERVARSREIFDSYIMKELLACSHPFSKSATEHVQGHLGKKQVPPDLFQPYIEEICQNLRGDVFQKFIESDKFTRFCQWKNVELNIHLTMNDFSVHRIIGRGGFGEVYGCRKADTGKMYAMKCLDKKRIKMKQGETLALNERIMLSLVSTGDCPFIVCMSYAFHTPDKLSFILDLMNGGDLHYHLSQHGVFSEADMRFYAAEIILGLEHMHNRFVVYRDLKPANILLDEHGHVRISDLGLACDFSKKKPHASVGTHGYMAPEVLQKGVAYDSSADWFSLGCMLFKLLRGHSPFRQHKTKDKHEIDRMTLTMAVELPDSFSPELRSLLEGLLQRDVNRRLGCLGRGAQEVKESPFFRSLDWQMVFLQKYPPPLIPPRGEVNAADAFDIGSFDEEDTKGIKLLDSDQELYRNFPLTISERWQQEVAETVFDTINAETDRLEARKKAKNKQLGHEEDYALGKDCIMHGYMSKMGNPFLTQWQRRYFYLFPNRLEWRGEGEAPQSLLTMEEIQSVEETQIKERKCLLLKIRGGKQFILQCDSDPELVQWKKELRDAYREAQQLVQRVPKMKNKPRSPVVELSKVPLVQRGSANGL
ALR inh: inhibitors of human ALR sulfhydryl oxidase, primary screen, biochemical, H2O2 detection, HRP-luminol luminescence, single point. inhibition, % (concentration not given with the values). purified ALR, DTT oxidation. hit rate 3.8% among 290,000;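 active means mean replicate inhibition above about 79%, with every replicate also reaching it, limit read from the data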
Rce1 inhib: yeast Rce1p protease inhibitors, primary screen, biochemical, fluorescence, cell-free homogeneous; yeast membranes, quenched prenylated peptide cleavage fluorescence; calls only; hit rate 0.27% among 290,000; AID 2563, 2010;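 active means fall in fluorescence gain of 50% or more versus controls, with final raw signal at or below 3038400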;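 further: plate controls were neutral control wells for no effect and wells lacking membranes for full effect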
Rtt109 Vps75: inhibitors of C. albicans Rtt109/Vps75 HAT, primary screen, biochemical, ThioGlo CoA-SH fluorescence, plate reader. Histone acetyltransferase RTT109 (Candida albicans (strain SC5314 / ATCC MYA-2876)), …. purified Rtt109/Vps75, 4 h. inhibition, % at 34.9 µM. hit rate 0.16% among 330,000;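 active means inhibition of at least 50% in every replicate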
* marks the source's active call; other numbers are inactive results; i = inactive; ? = inconclusive; . = no result given; + = active, no number.

SMILES	HDAC3 inh	Efflux pump mplx	GRK2 aptamer HTS	ALR inh	Rce1 inhib	Rtt109 Vps75
COCCn1nnnc1C(CC(C)C)N1CCN(c2cccc(OC)c2)CC1 (centres undefined)	.	.	.	.	i	33.1
CCOC(=O)COc1cc2c(C(=O)OCC)c(C)oc2cc1Br	-0.1	0.0	3.0	97.3*	i	.
CCc1c(O)nc(SCC(=O)Nc2nc3ccccc3s2)n(-c2ccc(C)cc2)c1=O	11.9	-0.1	.	98.1*	i	3.1
O=C(CSc1nnc(NCc2ccccc2)s1)NC1CCS(=O)(=O)C1 (centres undefined)	-0.9	0.6	2.0	-5.4	i	1.2
CCn1c(-c2ccc([N+](=O)[O-])cc2)n[nH]c1=S	0.1	-0.1	0.0	-9.1	i	24.9
CCNc1nc(C)c(CN(C(C)=O)c2ccccc2)nc1C#N	-54.3	0.1	0.0	1.5	+	-0.4
COc1ccc(C(C)=O)cc1CN1C(=O)NC2(CCCCCCC2)C1=O	-1.7	0.0	0.0	5.2	i	-5.9
Cc1oc(-c2ccccc2Cl)nc1CS(=O)CC(=O)NCc1ccc(Cl)cc1 (centres undefined)	3.5	-0.2	0.0	98.7*	i	14.9
COc1ccc(C(CNC(=O)CN2C(=O)NC3(CCCC3)C2=O)N(C)C)cc1 (centres undefined)	1.2	0.0	0.0	-4.1	i	27.1
O=C(Cn1nnc2ccccc21)NNC(=S)NC1CCCCC1	-2.3	-0.1	0.0	20.4	i	-4.8
O=C(c1cc(-c2ccc(O)cc2)on1)N1CCN(c2ccc(F)cc2)CC1	-6.4	0.3	4.0	90.9*	i	-4.2
N#C/C(=C\c1ccc(OC(=O)c2ccc(Cl)s2)cc1)c1nc2ccccc2[nH]1	-4.8	0.0	81.0*	-15.3	i	1.0
COC(=O)c1ccc(NC2=C(Cl)C(=O)OC2OC(=O)c2ccccc2)cc1 (centres undefined)	-5.4	0.4	0.0	97.0*	i	2.9
Cc1nnc2sc(SCC(=O)Nc3ccc(Br)cc3)nn2c1=O	4.0	0.0	0.0	97.3*	i	-52.1
C[C@@]12CC(=O)NC1N(C(=O)c1cccc(C(F)(F)F)c1)C(c1ccccc1OC(=O)c1cccc(C(F)(F)F)c1)C2 (some centres undefined)	41.8*	0.3	0.0	-2.5	i	4.5
CCOc1ccc(S(=O)(=O)N2CCC(C(=O)NCc3ccncc3)CC2)cc1Cl	7.1	0.1	0.0	5.0	i	2.3
CC(C)c1ccc(/C=C/C(=O)CCC(=O)O)cc1	11.7	-0.1	4.0	97.8*	i	6.4
C=C(C)C(=O)Nc1cccc(C2=NOC3(C2)C[C@H](C(N)=O)N(C(=O)COc2ccc(Cl)cc2)C3)c1 (some centres undefined)	-1.0	0.0	97.0*	.	i	7.4
CC(=O)c1ccc(NC(=S)Nc2ccc(N3CCOCC3)cc2)cc1	4.5	0.2	5.0	?	i	16.3
CCCCOC(=O)Nc1ccc(N2CCCCC2)cc1	-2.3	-0.1	0.0	78.3*	i	2.7
O=C(NC(=S)NCCCN1CCOCC1)c1cccc2ccccc12	-2.8	0.0	1.0	-8.2	i	13.3
CC(SCC(=O)Nc1ccccc1Br)c1nc2ccccc2c(=O)[nH]1 (centres undefined)	5.2	-0.1	1.0	-2.8	.	2.0
O=C(/C=C/c1cccc(F)c1)Nc1ccc(S(=O)(=O)N2CCOCC2)cc1	-0.4	0.0	0.0	-3.3	.	2.3
Cc1cc(NS(=O)(=O)c2ccccc2)c(C)c(Cl)c1O	0.1	0.3	3.0	99.9*	i	21.8
CCc1cc2c3c(c1)C(C)CC(C)(C)N3C(=O)/C2=C1\SC(=O)NC1=O (centres undefined)	0.9	-0.2	.	96.6*	i	26.5
SMILES	HDAC3 inh	Efflux pump mplx	GRK2 aptamer HTS	ALR inh	Rce1 inhib	Rtt109 Vps75
CSc1ccc(NC(=O)NCCCN2CCN(c3ccccc3F)CC2)cc1	-1.2	-0.1	0.0	.	i	8.5
Cc1c(OCC(=O)NC(Cc2ccc(Cl)cc2)C(=O)O)ccc2c3c(c(=O)oc12)CCC3 (centres undefined)	-5.6	0.2	4.0	5.6	i	17.2
Cc1cc(NS(=O)(=O)c2ccc(Nc3nc(-c4sc(N)nc4C)cs3)cc2)no1	12.7	-0.2	1.0	99.2*	i	?
COc1ccc(-c2cc(-c3n[nH]c(=S)n3-c3cc(OC)ccc3OC)[nH]n2)cc1	7.9	0.1	0.0	82.9*	i	22.8
CN(C)S(=O)(=O)c1ccc(/C(O)=C2/C(=O)C(=O)N(CCCN3CCOCC3)C2c2ccncc2)cc1 (centres undefined)	3.8	0.1	0.0	.	i	.
COCC(=O)N(Cc1cc2cccc(C)c2[nH]c1=O)c1ccccc1	6.4	0.0	0.0	-5.7	i	-8.2
COc1cc(-c2csc(CCn3nc(C)cc3C)n2)cc(OC)c1OC	-4.7	0.1	0.0	98.9*	i	-6.5
CN1/C(=C/c2cccc[n+]2CCO)Sc2ccccc21	1.5	0.2	2.0	7.0	i	5.2
CC(=O)Nc1ccc(N2C(=O)CSC2c2ccccc2[N+](=O)[O-])cc1 (centres undefined)	-3.5	0.1	0.0	97.6*	i	9.6
Oc1[nH]c2ccccc2c1N=Nc1nc2ccccc2s1	9.9	-0.2	0.0	88.1*	i	9.2
Cc1cc(-c2ccccc2)nc2cc(C(=O)NCc3ccco3)nn12	-4.1	-0.1	16.0	93.0*	i	-10.9
O=C(O)c1cccc(NC(=S)NC(NC(=O)c2ccccc2[N+](=O)[O-])C(Cl)(Cl)Cl)c1 (centres undefined)	1.4	-0.1	3.0	2.5	i	-4.0
CS(=O)(=O)Cc1ccc(C(=O)N(CCc2ccccc2)Cc2ccccc2)cc1	0.2	0.1	7.0	-10.5	+	3.9
COc1cc(/C=N/NC(=O)c2cc3ccccc3[nH]2)ccc1O	3.5	0.0	0.0	99.6*	i	0.1
CN(C)CCNC(=O)c1c(NC(=O)c2ccccc2)sc2c1CCCC2	1.3	-0.2	0.0	32.0	i	9.8
Cc1ccccc1NC(=O)C1CCN(S(=O)(=O)c2cccc3nonc23)CC1	-8.5	0.4	17.0	3.7	i	-5.2
COc1ccc(S(=O)(=O)n2nc(OC(=O)c3ccncc3)cc2N)cc1	-3.9	.	.	-2.0	i	2.0
ClCC1NCC(c2ccccc2Cl)c2c1[nH]c1ccccc21 (centres undefined)	8.1	-0.1	0.0	97.9*	i	-1.3
CNC(=S)NNC(=O)c1sc2cc(C(F)(F)F)cnc2c1-c1ccccn1	-8.2	-0.2	1.0	-4.5	i	-3.9
CC1CN(C(=O)CNC(=O)COc2ccccc2)CC(C)O1 (centres undefined)	-3.5	0.1	13.0	0.5	.	-7.9
CCCCN(C(=O)c1[nH]c(C)c(C(=O)OCC)c1C)c1c(N)n(CCCC)c(=O)[nH]c1=O	11.2	0.0	1.0	-6.7	i	1.3
CC(C)C(=O)n1nc(-c2cccnc2)nc1NCc1cccs1	-1.8	0.1	0.0	97.1*	i	-5.0

Screens as filed in PubChem.
